The whole screen tested about 360,000 compounds, of which about 4,600 (1.3%) were called active. This is one part of a sample in which actives are shown more often than they occur.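 The calls were made as follows: active = percent inhibition above its own plate's cutoff, namely the mean of that plate's compound wells plus 3 SD; inactive = the rest.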
target: Muscarinic acetylcholine receptor M1 (Homo sapiens) (UniProt P11229); assay: human M1 muscarinic receptor antagonists, primary screen, CHO-K1 cells, Fluo-8 calcium fluorescence, 1536-well (AID 588852); settings: CHO-K1 hM1, Fluo-8 calcium fluorescence, ACh EC80 antagonist; at 3 µM; hits give high values;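 also: peak over basal fluorescence ratio during 140 s after agonist addition; 0% = ACh EC80 plus DMSO and 100% = DMSO alone without agonist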
Sequence (P11229 whole entry, looked up): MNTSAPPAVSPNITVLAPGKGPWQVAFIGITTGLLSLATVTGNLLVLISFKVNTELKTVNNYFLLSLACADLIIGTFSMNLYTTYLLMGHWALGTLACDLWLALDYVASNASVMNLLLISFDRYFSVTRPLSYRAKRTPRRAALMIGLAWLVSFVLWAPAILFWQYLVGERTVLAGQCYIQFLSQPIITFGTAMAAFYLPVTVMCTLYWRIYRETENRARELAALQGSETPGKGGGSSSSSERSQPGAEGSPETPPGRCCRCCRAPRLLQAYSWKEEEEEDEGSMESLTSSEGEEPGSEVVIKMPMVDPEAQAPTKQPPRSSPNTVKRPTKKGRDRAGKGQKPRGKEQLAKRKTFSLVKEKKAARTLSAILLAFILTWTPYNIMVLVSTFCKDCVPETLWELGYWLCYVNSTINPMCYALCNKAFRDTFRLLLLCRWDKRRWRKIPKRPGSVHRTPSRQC

Compound	inhibition
CC(C)C[C@H](NC(=O)[C@@H]1O[C@H]1C(=O)O)C(=O)NCCCCN=C(N)N	-28.2% (inactive)
Cc1ccc(CN2CCN(Cc3ccc4ncccc4c3)CC2CCO)cc1 (centres undefined)	5.31% (inactive)
CCOc1ccc(CCNC(=O)COC(=O)C2CCN(c3ccc(C(F)(F)F)cn3)CC2)cc1OCC	38.9% (active)
CCOc1ccccc1CN1CCN(C2CCC2)CC1CCO (centres undefined)	-17.7% (inactive)
CCN(CC(=O)Nc1ccc(S(=O)(=O)N2CCCC2)cc1)CC(=O)Nc1cccc(OC)c1	-10.7% (inactive)
COc1ccc(CN(C)C(=O)c2cc(-c3ccc(C)cc3C)nc3ccccc23)c(OC)c1OC	26.6% (active)
NS(=O)(=O)c1cccc(NC(=O)CC23CC4CC(CC(Br)(C4)C2)C3)c1	6.38% (inactive)
O=C(/C=C(O)/C=C/c1ccc(O)cc1)/C=C/c1ccc(O)cc1	33.7% (active)
CC1CCCN(CCOCCOc2ccccc2-c2ccccc2)C1 (centres undefined)	5.61% (inactive)
COC(=O)c1ccccc1Sc1c(/C=N/OCc2ccc(Cl)cc2)c(C(F)(F)F)nn1C	6.15% (inactive)
Cc1ccc(C)c(S(=O)(=O)N2CCN(CC(=O)Nc3ccc([N+](=O)[O-])cc3)CC2)c1	9.07% (inactive)
Cc1cc(Br)cn2c(Cc3ccsc3)c(-c3ccc(C#N)cc3)nc12	-2.47% (inactive)
FC(F)(F)c1ccccc1Cc1c(-c2ccccc2)nc2c3ccccc3ccn12	-26% (inactive)
COc1ccc(-c2cnc3c(c2)C(=O)N([C@H](C)CO)C[C@@H](C)[C@H](CN(C)Cc2ccccc2)O3)cc1	79.4% (active)
Cc1ccc(S(=O)(=O)N2CCN(C)CC2)cc1	-16.6% (inactive)
CN(C)CCNC(=O)c1cccc(-c2cnc3c(NC=O)cc(-c4cccc(C(F)(F)F)c4)cn23)c1	2.76% (inactive)
CCOC(=O)C1=CCC(c2ccc(F)cc2)N(S(=O)(=O)c2ccc(C)cc2)C1 (centres undefined)	34% (active)
O=C(CCc1ccc(S(=O)(=O)N2CCOCC2)cc1)OCC(=O)c1ccc(Br)cc1	9.26% (inactive)
CCOC(=O)/C(N=Nc1cc(C(=O)O)cc(C(=O)O)c1)=C(\O)CCl	-12% (inactive)
COc1ccc(CCNC2=C(Cl)C(=O)N(Cc3ccccc3)C2=O)cc1OC	13.4% (inactive)
NC(c1csc(NC(=O)Nc2ccccc2Oc2ccccc2)n1)c1ccccc1Cl (centres undefined)	-3.63% (inactive)
C#CC(CCN1CCCCC1)(OC)c1ccccc1 (centres undefined)	93.9% (active)
COc1ccc(C(O)(C2CCCCC2)C(CN2CCCC2)c2ccccc2)cc1 (centres undefined)	10.3% (inactive)

Compound	inhibition
Cc1ccc(CN2CCN(Cc3ccc(OCCO)cc3)CC2CCO)o1 (centres undefined)	-10.3% (inactive)
CCCC1=Nc2cc(C(=O)NCCN3CCCC3)ccc2Sc2ccccc21	44% (active)
CC(C)c1nc2sc3c(c2c(=O)n1N)CC(C)(C)OC3	-0.09% (inactive)
N#C/C(=C/c1ccc(N2CCCCC2)o1)C(=O)NCCc1c[nH]c2ccccc12	44.3% (active)
Cc1nc2c(OCc3ccc(Cl)cc3Cl)cccn2c1N(C)CC1CC1	43.8% (active)
COc1ccc(C(C)(O)c2nc(-c3ccc(C)c(C)c3)cs2)cc1 (centres undefined)	6.49% (inactive)
CCOc1ccc2[nH]c(=S)sc2c1	-3.12% (inactive)
Cc1ccc2nc(-c3ccco3)c(Cc3cccc(Cl)c3)n2c1	-5.65% (inactive)
CN(C)CCOc1ccc(Cl)cc1C(C)(C)C	66.2% (active)
CCC1C(=O)NCCN1C(=O)c1ccc2nc(Cc3ccc(OC)cc3)oc2c1 (centres undefined)	-5.11% (inactive)
CCN(CC)S(=O)(=O)c1ccc(N(C)Cc2ccc(C(F)(F)F)cc2)nc1	61.2% (active)
O=C(O/N=C(/c1ccccc1)c1ccncc1)c1ccccc1[N+](=O)[O-]	0.78% (inactive)
O=C(NCCCn1ccnc1)C1CCCN(S(=O)(=O)c2cc(Cl)ccc2Cl)C1 (centres undefined)	5.3% (inactive)
CCOC(=O)c1nnn(CC(=O)Nc2cccc(F)c2)c1C(=O)OCC	-2.12% (inactive)
Cc1cccc2c1-c1sc(C(=O)NCCCN3CCc4ccccc4C3)cc1CO2	58.2% (active)
CC(=O)c1c(O)cc2n(c1=O)-c1ccc(Cl)cc1C2(C)C	-13.4% (inactive)
Cc1ccc(-c2c3c(=O)n(C)c(=O)n(C)c3cn2-c2ccccc2O)cc1	7.07% (inactive)
CCCNC(=O)C1(C)CCN(Cc2csc(-c3ccc(Cl)cc3)n2)C1 (centres undefined)	15.8% (inactive)
O=C(NCCCO)c1cc2c([nH]c3ccccc32)c(-c2ccc(F)cc2)n1	1.06% (inactive)
CCc1nc2c(OCc3ccc(Cl)cc3Cl)cccn2c1N(C)C(=O)C(C)C	2.38% (inactive)
CC(=O)Nc1cccc(Nc2ccc(C#N)cc2)c1	-8.06% (inactive)
CCc1ccc(C(=O)OCC(=O)NCC(F)(F)F)cc1	-11.6% (inactive)
COc1ccccc1Oc1ccc(S(=O)(=O)Nc2cccnc2)cc1	35.1% (active)

Compound	inhibition
COC(=O)c1ccc(NC(=O)CSc2nnc(-c3ccncc3)n2C)cc1	-9.95% (inactive)
COc1ccc(OC)c(Cc2cnc3nc(N)nc(N)c3c2C)c1	-0.49% (inactive)
Cn1cccc1C(=O)NNC(=O)COc1ccc(Br)cc1	-13% (inactive)
Cc1cc(C)cc(OCC(=O)Nc2ccc(S(=O)(=O)Nc3ccccn3)cc2)c1	-5.97% (inactive)
CC(=O)c1c(C)[nH]c(C(=O)COC(=O)c2cccc(S(=O)(=O)N(C)c3ccccc3)c2)c1C	57% (active)
CC12CN(Cc3ccccc3)CC(C)(CN(Cc3ccccc3)C1)C2=NO	38.2% (active)
CN(Cc1ccccc1)C(=O)c1ccc(COc2ccccc2)cc1	-0.5% (inactive)
COc1cccc2c1OCC(CN1CCN(C3CCCCC3)C(CCO)C1)=C2 (centres undefined)	28% (inactive)
CCOc1ccc(CCN2C(=S)N([C@@H](CC(C)C)CN3CCC[C@@H]3CN3C(=S)NC[C@@H]3Cc3ccc(O)cc3)C[C@@H]2CC(C)C)cc1	5.64% (inactive)
Cn1c(SCC(=O)N2CCCCC2)nc2c(c1=O)SCC2	17.4% (inactive)
CC(=O)N1c2ccc(S(=O)(=O)N3CCCC(C(=O)Nc4ccc(C)cc4C)C3)cc2CC1C (centres undefined)	-10.3% (inactive)
CCCc1nnc(SCC(=O)Nc2ccc(C(=O)OCC)cc2)o1	9% (inactive)
COc1ccc(C(=O)NC(=S)NC2CCCCC2)cc1	-6.7% (inactive)
CCCC1=Nc2cc(C(=O)NCc3ccco3)ccc2Sc2ccccc21	13.6% (inactive)
CCc1ccc[n+](-c2nc([O-])sc2C=O)c1	-4.29% (inactive)
Cc1ccc([C@@H]2CC(=O)[C@@H]3CN(S(=O)(=O)c4ccc(C)cc4)[C@H](c4ccccc4F)C[C@@H]3N2S(=O)(=O)c2ccc(Cl)cc2)cc1	-10% (inactive)
COc1cc2ccccc2cc1C(=O)Nc1ccncc1	-10.8% (inactive)
COc1ccc(C2CC(c3cccs3)=NN2C(=O)CSc2nncs2)cc1OC (centres undefined)	-3.74% (inactive)
CC(=O)c1c(C)[nH]c(C(=O)COC(=O)c2cccs2)c1C	10.1% (inactive)
Nc1ncnc2c1ncn2[C@@H]1O[C@H](C(=O)NCC(F)(F)F)[C@@H](O)[C@H]1O	-26.1% (inactive)
O=C(CSc1nc2ccccc2c(=O)n1CCCO)N1CCc2ccccc21	-9.53% (inactive)
Cc1cc(C)c(C)c(S(=O)(=O)Nc2cccnc2)c1C	-12.2% (inactive)
O=C(CSc1nc2ncccc2[nH]1)Nc1ccc2c(c1)OCCO2	-2.03% (inactive)

Compound	inhibition
COc1ccc(-c2cc(C(=O)n3cnc4ccccc43)c3ccccc3n2)cc1	-11.1% (inactive)
O=C1OC(Cc2ccccc2)C(c2ccccc2)C1=O (centres undefined)	-4.64% (inactive)
COc1ccc(-c2cc(C(=O)N(C)Cc3ccc(OC)c(OC)c3OC)c3ccccc3n2)cc1OC	41.5% (active)
COc1ccc(/C=N/NC(=O)C(C)N(c2ccc(OC)cc2)S(C)(=O)=O)cc1 (centres undefined)	3.35% (inactive)
CC(=O)Nc1cccc(-c2ccnc3c2CC(C)(C(=O)NCc2ccco2)O3)c1 (centres undefined)	-8.07% (inactive)
Cc1ccc(C(=O)Nc2ncccc2C)cc1S(=O)(=O)N1CCOCC1	-9.39% (inactive)
Cc1cc(C)cc(NC(=O)C(OC(=O)c2ccc(O)cc2)c2ccccc2)c1 (centres undefined)	29.5% (active)
Cc1ccccc1N1CCN(CCCOc2ccc3c(C)cc(=O)oc3c2)CC1	39.5% (active)
CN(C)C(=O)N1CCNCC1	-11.2% (inactive)
CCCC[C@@H]1CN=C(N)N1CCCC	8.39% (inactive)
O=C(c1ccco1)N1CCN(C(=O)C2c3ccccc3Oc3ccccc32)CC1	11.3% (inactive)
COc1ccccc1-c1cnn2c(N3CCOCC3)cc(C)nc12	-0.68% (inactive)
Cc1nn(Cc2ccc(C(=O)N3N=C(C(F)F)CC3(O)C(F)F)cc2)c(C)c1[N+](=O)[O-] (centres undefined)	-0.52% (inactive)
COc1ccc(N2CCN(C(=O)COc3ccc4c(C)cc(=O)oc4c3)CC2)cc1	-5.75% (inactive)
CC1CCCCN1CCCNC(=O)Cn1ncc2c([nH]c3ccccc32)c1=O (centres undefined)	3.02% (inactive)
COc1ccc(CNC(=O)C(c2ccc(O)cc2)N(Cc2ccco2)C(=O)c2snc(C(N)=O)c2N)cc1 (centres undefined)	34.8% (active)
COCCNc1nc(Nc2ccccc2Cl)c2sc(-c3ccccc3)cc2n1	-5.82% (inactive)
O=C(NC(Cc1ccc(O)cc1)C(=O)O)/C(=C/c1ccccc1)NC(=O)c1ccccc1 (centres undefined)	-14.6% (inactive)
COc1ccccc1CNS(=O)(=O)c1cc(C(=O)NCc2ccccn2)c(Cl)cc1Cl	5.67% (inactive)
CC(C(=O)NC1CCCCC1)N1C(=O)c2cccc3cccc1c23 (centres undefined)	8.39% (inactive)

Source: PubChem BioAssay AID588852 (The Scripps Research Institute Molecular Screening Center, 2011)
